The nature of test [1]: NCI Yeast Anticancer Drug Screen. Data for the rad50 strain (AID 155).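 Note: 0% = growth of vehicle-only cultures of the same strain.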 The following applies: S. cerevisiae rad50 strain growth inhibition, active compounds read high. In outline:
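Genetically altered yeast (DNA repair pathway); compound treatment; growth inhibition vs vehicle ctrl.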

A short description of test [2]: NCI Yeast Anticancer Drug Screen. Data for the mec2-1 strain (AID 157). Particulars: S. cerevisiae mec2-1 strain, active compounds read high. The method in brief:
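Test agents were screened against the mec2-1 yeast strain, with defined DNA repair or cell cycle alteration. Growth was scored as inhibition against vehicle-only controls.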

A short description of test [3]: NCI Yeast Anticancer Drug Screen. Data for the sgs1 mgt1 strain (AID 161).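 Note: 0% = growth of cultures given vehicle only.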 Particulars: S. cerevisiae sgs1 mgt1 strain, active compounds read high. In outline: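 Genetically altered yeast, compound exposure, growth inhibition relative to vehicle.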
The nature of test [4]: NCI Yeast Anticancer Drug Screen. Data for the cln2 rad14 strain (AID 165).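 Note: 0% = growth equal to vehicle treated cultures.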 Particulars: S. cerevisiae cln2 rad14 strain, active compounds read high. The method in brief: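 Growth of compound-exposed yeast (cln2 rad14 genotype) measured and expressed as inhibition relative to vehicle.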
A short description of test [5]: NCI Yeast Anticancer Drug Screen. Data for the bub3 strain (AID 167). Particulars: S. cerevisiae bub3 mutant strain, active compounds read high. The method in brief: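 Yeast carrying a defined mutation is treated with each compound, and growth is compared with that of vehicle-exposed cells to give inhibition.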
Test [6] can be described thus: NCI Yeast Anticancer Drug Screen. Data for the mlh1 rad18 strain (AID 175). Particulars: S. cerevisiae mlh1 rad18 strain growth inhibition, active compounds read high. The method in brief: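 In this whole-cell yeast screen, a strain with altered DNA damage repair is challenged with compound, and its growth is measured against matched vehicle-treated controls.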
Setting [7] is: at 5.0 µM (retest, dose inferred, filed as 0.5).
Where [8] appears, read: at 50.0 µM (retest, dose inferred, filed as 5.0).

The structures appear in SMILES notation. Compounds without any hit were thinned out: in the full panel of roughly 79,000, 15% have a hit. Unmarked numbers belong to inactive results. The source made the active and inactive calls. Cut-off read from the data, not from the text of the source: active = growth inhibition above about 70%; inactive = the rest.

In the case of `CC(c1ccccc1)C(C(=O)O)(c1ccccc1)c1ccccc1` (configuration not stated), the growth inhibition was 80% (active) in test [1] (setting [7]); 4% in test [1] (setting [8]); 99.4% (active) in test [1] (at 50.0 µM); 76% (active) in test [2] (setting [7]); 7% in test [2] (setting [8]); 99.3% (active) in test [2] (at 50.0 µM). Further, the growth inhibition in test [3] (setting [7]) is 61%; in test [3] (setting [8]) it was 26%; in test [3] (at 50.0 µM), 99.7% (active); in test [4] (setting [7]), 81% (active); in test [4] (setting [8]), 12%; in test [4] (at 50.0 µM) it was 99.3% (active). For the same compound, the growth inhibition in test [5] (setting [7]) was 76% (active); in test [5] (setting [8]), -3%; in test [5] (at 50.0 µM), 99.5% (active); in test [6] (setting [7]), 84% (active); in test [6] (setting [8]) it was 8%; in test [6] (at 50.0 µM) it was 99.3% (active).

As for `ClC1=C(Cl)C(Cl)(Cl)C(Cl)(Cl)C1(Cl)Cl`, the growth inhibition in test [1] (setting [7]) was 55%; in test [1] (setting [8]) it was 7%; in test [1] (at 50.0 µM), 99.7% (active); in test [2] (setting [7]), 49%; in test [2] (setting [8]), 99% (active); in test [2] (at 50.0 µM), 99.5% (active). The growth inhibition was 59% in test [3] (setting [7]); 62% in test [3] (setting [8]); 99.7% (active) in test [3] (at 50.0 µM); 31% in test [4] (setting [7]); 98% (active) in test [4] (setting [8]); 98% (active) in test [4] (at 50.0 µM). Also, the growth inhibition in test [5] (setting [7]) is 41%; in test [5] (setting [8]) it was 98% (active); in test [5] (at 50.0 µM), 99.4% (active); in test [6] (setting [7]) it was 84% (active); in test [6] (setting [8]), 99% (active); in test [6] (at 50.0 µM), 99.2% (active).

Regarding `CC(/C=C/c1cccc(C)c1)=N\NC(N)=S`, the growth inhibition was 14% in test [1] (setting [7]); 41% in test [1] (setting [8]); 30.4% in test [1] (at 50.0 µM); 12% in test [2] (setting [7]); 38% in test [2] (setting [8]); 53.4% in test [2] (at 50.0 µM). The growth inhibition was 16% in test [3] (setting [7]); 34% in test [3] (setting [8]); 86.2% (active) in test [3] (at 50.0 µM); 1% in test [4] (setting [7]); 11% in test [4] (setting [8]); 38.6% in test [4] (at 50.0 µM). The growth inhibition was 20% in test [5] (setting [7]); 26% in test [5] (setting [8]); 81.1% (active) in test [5] (at 50.0 µM); 23% in test [6] (setting [7]); 38% in test [6] (setting [8]); 80.5% (active) in test [6] (at 50.0 µM).

On to `CCC(=O)Oc1ccc(-c2ccccc2)cc1Cl`, for which the growth inhibition was -3% in test [1] (setting [7]); 98% (active) in test [1] (setting [8]); 97% (active) in test [1] (at 50.0 µM); -3% in test [2] (setting [7]); 99% (active) in test [2] (setting [8]); 98.2% (active) in test [2] (at 50.0 µM). Further, the growth inhibition is -2% in test [3] (setting [7]); 96% (active) in test [3] (setting [8]); 97.5% (active) in test [3] (at 50.0 µM); -2% in test [4] (setting [7]); 98% (active) in test [4] (setting [8]); 96% (active) in test [4] (at 50.0 µM). In addition, the growth inhibition in test [5] (setting [7]) is 14%; in test [5] (setting [8]), 99% (active); in test [5] (at 50.0 µM) it was 98.8% (active); in test [6] (setting [7]), 0%; in test [6] (setting [8]), 98% (active); in test [6] (at 50.0 µM), 98.2% (active).

For the compound `CC(C)=CCC/C(C)=C/CCC1(C)C=Cc2c(c3ccccc3oc2=O)O1` (configuration not stated), the growth inhibition is 28% in test [1] (setting [7]); 3% in test [1] (setting [8]); 20.1% in test [1] (at 50.0 µM); 25% in test [2] (setting [7]); 15% in test [2] (setting [8]); 15.2% in test [2] (at 50.0 µM). For the same compound, the growth inhibition in test [3] (setting [7]) is 51%; in test [3] (setting [8]), 36%; in test [3] (at 50.0 µM), 57.6%; in test [4] (setting [7]), 37%; in test [4] (setting [8]) it was 25%; in test [4] (at 50.0 µM) it was 52.3%. Moreover, the growth inhibition in test [5] (setting [7]) is 53%; in test [5] (setting [8]), 28%; in test [5] (at 50.0 µM), 23.1%; in test [6] (setting [7]) it was 25%; in test [6] (setting [8]) it was 16%; in test [6] (at 50.0 µM), 76.5% (active).

With `Cc1ccc(NC(Nc2ccc(C)cc2C)=C(/C=C(\Cl)[N+](=O)[O-])[N+](=O)[O-])c(C)c1`, the growth inhibition in test [1] (setting [7]) was 99% (active); in test [1] (setting [8]) it was 97% (active); in test [1] (at 50.0 µM), 96.6% (active); in test [2] (setting [7]), 99% (active); in test [2] (setting [8]), 97% (active); in test [2] (at 50.0 µM) it was 96.1% (active). Further, the growth inhibition in test [3] (setting [7]) was 99% (active); in test [3] (setting [8]), 97% (active); in test [3] (at 50.0 µM), 95.5% (active); in test [4] (setting [7]), 98% (active); in test [4] (setting [8]) it was 93% (active); in test [4] (at 50.0 µM), 93.2% (active). The growth inhibition in test [5] (setting [7]) is 99% (active); in test [5] (setting [8]), 97% (active); in test [5] (at 50.0 µM) it was 96% (active); in test [6] (setting [7]), 99% (active); in test [6] (setting [8]), 96% (active); in test [6] (at 50.0 µM) it was 96.3% (active).

As for `O=S1OCCS1` (configuration not stated), the growth inhibition was 10% in test [1] (setting [7]); 87% (active) in test [1] (setting [8]); 98.8% (active) in test [1] (at 50.0 µM); 4% in test [2] (setting [7]); 90% (active) in test [2] (setting [8]); 99% (active) in test [2] (at 50.0 µM). In addition, the growth inhibition in test [3] (setting [7]) was 11%; in test [3] (setting [8]), 87% (active); in test [3] (at 50.0 µM) it was 98.5% (active); in test [4] (setting [7]), -3%; in test [4] (setting [8]), 74% (active); in test [4] (at 50.0 µM), 97.4% (active). Moreover, the growth inhibition in test [5] (setting [7]) was -1%; in test [5] (setting [8]) it was 92% (active); in test [5] (at 50.0 µM), 99.2% (active); in test [6] (setting [7]) it was 7%; in test [6] (setting [8]), 95% (active); in test [6] (at 50.0 µM), 98.7% (active).

Take `O=[N+]([O-])c1ccc(N/N=C/CCCCCCCCCCBr)c([N+](=O)[O-])c1`: the growth inhibition in test [1] (setting [7]) is -4%; in test [1] (setting [8]) it was -3%; in test [1] (at 50.0 µM) it was 24.8%; in test [2] (setting [7]), -2%; in test [2] (setting [8]) it was 1%; in test [2] (at 50.0 µM), 10.4%. The growth inhibition is -5% in test [3] (setting [7]); 0% in test [3] (setting [8]); 2.4% in test [3] (at 50.0 µM); -4% in test [4] (setting [7]); -6% in test [4] (setting [8]); 9.15% in test [4] (at 50.0 µM). The growth inhibition in test [5] (setting [7]) is -5%; in test [5] (setting [8]), 1%; in test [5] (at 50.0 µM) it was 50.3%; in test [6] (setting [7]) it was -1%; in test [6] (setting [8]) it was -2%; in test [6] (at 50.0 µM) it was 21.4%.

Consider `CC1=Cc2cc3[n-]c(cc4nc(cc5[n-]c(cc1n2)cc5C)C(C)=C4CCC(=O)O)c(CCC(=O)O)c3C.[Pd+2]`, for which the growth inhibition in test [1] (setting [7]) is 0%; in test [1] (setting [8]) it was 72% (active); in test [1] (at 50.0 µM), 15.1%; in test [2] (setting [7]), 2%; in test [2] (setting [8]), 55%; in test [2] (at 50.0 µM), 26%. Further, the growth inhibition was 0% in test [3] (setting [7]); 80% (active) in test [3] (setting [8]); 12.2% in test [3] (at 50.0 µM); -11% in test [4] (setting [7]); 61% in test [4] (setting [8]); 62.8% in test [4] (at 50.0 µM). Besides, the growth inhibition in test [5] (setting [7]) is -3%; in test [5] (setting [8]), 69%; in test [5] (at 50.0 µM), 7.7%; in test [6] (setting [7]), -1%; in test [6] (setting [8]), 73% (active); in test [6] (at 50.0 µM), 10.6%.

The record behind these values is PubChem BioAssay (NCI).
